Screens deposited in PubChem by National Center for Advancing Translational Sciences (NCATS).
Vaccinia mCherry: qHTS for Stage-Specific Inhibitors of Vaccinia Orthopoxvirus: mCherry Reporter Primary qHTS | Vaccinia virus mCherry reporter infection, fluorescence | Potency, µM (top dose mostly 36.5 µM), for inactives: top-dose activity change, negative = inhibition, hits mostly inhibitors | actives 0.63% (n = 310,000) | AID 720579, 2013; calls by dose curve; tested in A549 cells; also: nearly all actives have a fitted effect of over 35% in size
Lassa entry inh: qHTS for Inhibitors of binding or entry into cells for Lassa Virus. Lassa virus pseudotype entry inhibition, cell reporter. AID 540256, 2011. Potency, µM (highest dose often 37.9 µM), inactives show at the top dose activity change, negative = inhibition, actives largely listed as inhibitors. actives 1.2% (n = 300,000); calls by dose curve; tested in HEK293 cells; also: nearly all actives have a fitted effect of over 50% in size
Vaccinia Venus: qHTS for Stage-Specific Inhibitors of Vaccinia Orthopoxvirus: Venus Reporter Primary qHTS | Vaccinia virus Venus reporter expression, fluorescence | Potency, µM (titrated, usually from 36.5 µM), without a hit: top-dose activity change, negative = inhibition, usual class: inhibitors | actives 0.46% (n = 330,000) | AID 720580, 2013; calls by dose curve; tested in A549 cells; also: nearly all actives have a fitted effect of over 30% in size
MARV entry inh: qHTS for inhibitors of binding or entry into cells for Marburg Virus; AID 540276, 2011; Marburg virus pseudotyped entry inhibition, cell reporter; Potency, µM (highest dose often 37.8 µM), for inactives: top-dose activity change, negative = inhibition, actives largely listed as inhibitors; actives 1.8% (n = 300,000); calls by dose curve; tested in HEK293 cells
Active calls of the source: *; i = inactive; u = inconclusive; x = not tested or not shown; ! = a repeat was not active; [ ] = dose if it differs, or a comment. Hits are enriched below; roughly 2.5% of the tested compounds scored in any of these assays. % is scaled to controls: 0 for no effect and ±100 for the full control effect; potency is read from the fitted curve at half-maximal effect.

SMILES	Vaccinia mCherry	Lassa entry inh	Vaccinia Venus	MARV entry inh
CC1=NC(=O)C(N=Nc2cccc(C(=O)O)c2)N1c1ccccc1 (stereo not given)	x	2.3µM*	x	2.6µM*
NCc1ccc(-c2nc(-c3ccc(Cl)c(O)c3)c(-c3ccncc3)[nH]2)cc1	x	-19%	x	x
CCOc1ccc2nc(NC(=O)c3ccc(C)o3)sc2c1	-14%	8.9µM*	-23%	u
Oc1ccc(/C=N/NC(=S)Nc2cccnc2)c(O)c1O	i	u	14%	-28%[46.1 µM]
COC[C@@H]1CCCN1[C@@H]1C[S+](=O)([O-])N[C@@H]1COCc1ccccc1	x	-2%[46.1 µM]	x	x
COc1cccc(/C=C2/SC(=S)N(CCC(=O)N3CCOCC3)C2=O)c1	u	u	u	5µM*
Cc1cccc(C)c1N1C(=O)[C@@H]2[C@H](ON(c3ccccc3)[C@H]2c2ccncc2)C1=O	x	x	x	-1%
CCOC(=O)C1NNN2C3CCCCC3C(N(CC)CC)NC12 (stereo not given)	x	x	x	18%[46.1 µM]
O=C(Nc1ccc(Cl)cn1)c1cc2ccccc2o1	i	u	-28%	u
COC(c1ccc2c(c1)CN(C(=O)Cn1nc(C)c3ccccc3c1=O)CCO2)C1CCCCC1 (stereo not given)	-18%	x	-8%	x
CCOc1ccccc1NC(=O)c1ccc(Cl)c(NC(=O)CC(c2ccccc2)c2ccccc2)c1	-2%	-4%	-7%	15µM*
Cc1ccc2[nH]c(O)c(N=Nc3ccc(S(N)(=O)=O)cc3)c2c1	x	4µM*	x	x
CCOC(=O)NN=C1C[C@@H](O)[C@@H](O)[C@@H]2[C@H]3C(=O)N(Cc4ccc5c(c4)OCO5)C(=O)[C@@H]3CC[C@H]12	x	x	x	-22%[14.2 µM]
CC(C)(C)c1ccc(C(O)CCCN2CCC(C(O)(c3ccccc3)c3ccccc3)CC2)cc1 (stereo not given)	13µM*	2.9µM*!	11µM*	2.2µM*!
COc1ccccc1NC(=O)CSc1n[nH]c(-c2ccccn2)n1	u	u	-29%	u
O=C(c1ccccc1)c1c[nH]cc1-c1ccccc1	x	3%	x	4%
CCCN(CCC)CCNC(=O)c1cc2c(-c3ccccc3F)nn(C)c2s1	-11%	u	-25%	u
COc1ccc(-c2cc(C3CCN(c4cc(Cl)nc(N)n4)CC3)[nH]n2)cc1	x	u	x	9.2µM*
Clc1cccc(Cl)c1CO/N=C/c1c(-c2ccccc2)nc2n1CCS2	x	u	x	21µM*
CCN(C(=O)CSc1nc2ccccc2n1Cc1ccc(F)cc1Cl)c1ccccc1	-2%	17%[46.1 µM]	-15%	x
CCOC(=O)c1ccc(NC(=S)N(CCCN2CCN(CC)CC2)Cc2cccs2)cc1	-4%	10µM*	-29%	10µM*
Cc1cc(C)nc(SCc2nnc(SCC(=O)Nc3nccs3)n2C)n1	-15%	0%	-18%	u
Cn1cnnc1Sc1ccc(CN2CCOc3ccc(C4=Cc5ccccc5CC4)cc3C2)o1	-23%	x	-6%	x
O=C(Nc1nc2c(ccc3ccccc32)s1)c1ccco1	x	u	x	15µM*
O=C(c1cnsn1)N1CCOc2ccc(C(O)C(c3ccccc3)c3ccccc3)cc2C1 (stereo not given)	-11%	x	-19%	x
SMILES	Vaccinia mCherry	Lassa entry inh	Vaccinia Venus	MARV entry inh
CCn1cc2nc(SCC(=O)Nc3cc(OC)ccc3OC)n(Cc3ccc(Cl)cc3)c(=O)c2n1	-14%	-2%[46.1 µM]	-12%	13µM*
CN(C)c1ccc(/C=C/c2cc[n+](C)c3ccccc23)cc1	i	u	i	7.9µM*
CC(=O)OCC1=C[C@@H]2OC(=O)C3=CO[C@@H](O[C@@H]4O[C@H](CO)[C@@H](O)[C@H](O)[C@H]4O)[C@H]1[C@@H]32	18%	x	35%	x
O=C(/C=C\Nc1cccc(F)c1)c1cccs1	-15%	11µM*	-7%	u
C1=C/C(=C2/C=Cc3ccccc32)c2ccccc2N1	-18%	x	-46%	x
O=C(C[n+]1cccc(Br)c1)c1ccc2ccccc2c1	-8%	x	-12%	x
CN1C(=O)C2=NC=NC2N(C)C1=O (stereo not given)	x	x	x	6%
CSc1nsc(SCC(=O)Nc2ccccc2C(=O)O)n1	i	1%	4%	18µM*
N=C1S/C(=C\c2ccc(-c3cccc(Cl)c3)o2)C(=O)N1c1nccs1	-1%	u	-9%	3.2µM*
c1ccc(-c2ccc(C3=Nn4c(Cn5nnc6ccccc65)nnc4SC3)cc2)cc1	x	11µM*	-23%	u
NCC12CC3CC(C1)CC(c1ccc(Cl)cc1)(C3)C2	u	x	13µM*	x
CCCS(=O)(=O)c1ncc(Cl)c(C(=O)Nc2sc3c(c2C(=O)NCC)CCCC3)n1	-21%	x	-23%	x
Cc1ccc2c(c1)CN(CCNC(=O)c1cccc(Cn3cccn3)c1)CC(C)O2 (stereo not given)	-6%	x	-6%	x
O=C(NCCO)c1cn(C2CCN(Cc3c(F)cccc3Cl)CC2)nn1	-4%	x	-4%	x
O=C(Nc1ccc(N2CCCC2)c(Cl)c1)c1cccnc1	x	-1%	-7%	-13%
Cc1ccc(OCCNC(=O)c2cccc(S(=O)(=O)NCc3ccccc3)c2)cc1	-30%	u	u	6.3µM*
Cc1ccc2c(c1)ncc[n+]2CC(=O)c1ccc(F)cc1	-11%	x	-8%	x
O=C(Cn1ncc(Cl)c(Cl)c1=O)c1ccc(Cl)cc1	-13%	u	4%	2.9µM*
O=C(NCC1Cc2cccc(-c3cccnc3)c2O1)c1ccc2cc[nH]c2c1 (stereo not given)	i	x	-15%	x
CCOC(=O)CCN1C(=O)[C@@H]2[C@H]3[C@H](O)[C@H](O)CC(=NOCc4ccccc4)[C@@H]3CC[C@H]2C1=O	x	u	x	-7%[14.2 µM]
Nc1nc2ccccc2n1C(=O)c1ccc(F)cc1	i	7.1µM*	-12%	u
N#Cc1c(NC(=O)c2cccc3ccccc23)sc2c1CCCC2	x	0.2µM*	x	x
COc1ccc(OC)c(-c2c3cc(O)c(=O)cc-3oc3cc(O)c(O)cc23)c1	i	u	i	21µM*
COc1cccc(OC)c1OCCCOc1c(OC)cccc1OC	-15%	1%	-8%	-13%[46.1 µM]
Cc1c(C(=O)N2CCCC2)sc2ncnc(NCCCN3CCOCC3)c12	i	x	0%	x
C#C[C@]1(O)CC[C@H]2[C@H]3CCC4=Cc5oncc5C[C@]4(C)[C@@H]3CC[C@]21C	x	x	x	21µM*
Cc1cc(/C=C(\C#N)c2nc3ccccc3[nH]2)c(C)n1C	-21%	10µM*	-27%	u
